Experimental data from PubChem BioAssay AID1159580 (chemical genetic matrix, 2015).
Several values for one entry are separate records, joined by “and”; a condition that tells them apart may be missing. Identical values can stand only once. The campaign covered roughly 5,500 compounds. About 2,000 (36%) were called active. Roughly 18% stayed inconclusive and do not appear here. Cut-off read from the data, not from the text of the source: active = normalized growth mostly below about 0.91 (no sharp cut-off); inconclusive = no clear call, values can overlap the other calls; inactive = mostly above about 0.92. This is one part of the list.

Test: chemical genetic growth profiling, strain panel (AID 1159580);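 note: tested at 20 µM; growth read once vehicle control cultures reached saturation at 30 °C; 1 = growth at the plate median or of vehicle wells; lower values mean less growth of the strain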
Settings: S. cerevisiae deletion strains, growth OD

Measured: normalized growth

CCCCCC(C)N (stereo unspecified)
inactive: locus YAL013W, strain DEP1, hits give low values 1.01 | locus YAL021C, strain ccr4, hits give low values 1.02 | locus YAL026C, strain drs2, hits give low values 1.02 | locus YAL030W, strain snc1, hits give low values 1.02 | locus YBL061C, strain skt5, hits give low values 1.03 | locus YBR009C, strain hhf1, hits give low values 1.03 | locus YBR021W, strain FUR4, hits give low values 1.01 | locus YBR023C, strain chs3, hits give low values 1.05 | locus YBR171W, strain sec66, hits give low values 1.04 | locus YBR229C, strain ROT2, hits give low values 1.01 | locus YBR231C, strain swc5, hits give low values 1.04 | locus YBR279W, strain paf1, hits give low values 1.02 | locus YCL011C, strain gbp2, hits give low values 1.02 | locus YCL016C, strain dcc1, hits give low values 1.03 | locus YCL029C, strain bik1, hits give low values 0.994 | locus YCL061C, strain MRC1, hits give low values 1.02 | locus YCL069W, strain vba3, hits give low values 1.03 | locus YCR088W, strain abp1, hits give low values 1.02 | locus YDL005C, strain med2, hits give low values 1.04 | locus YDL035C, strain GPR1, hits give low values 1.02 | locus YDL040C, strain nat1, hits give low values 1.03 | locus YDL074C, strain BRE1, hits give low values 1.02 | locus YDL101C, strain DUN1, hits give low values 1 | locus YDL134C, strain PPH21, hits give low values 1.02 | locus YDL185W, strain tfp1, hits give low values 0.999 | locus YDL192W, strain arf1, hits give low values 0.997 | locus YDR001C, strain nth1, hits give low values 1.02 | locus YDR069C, strain doa4, hits give low values 1.01 | locus YDR101C, strain arx1, hits give low values 0.99 | locus YDR137W, strain rgp1, hits give low values 1.08 | locus YDR150W, strain NUM1, hits give low values 1.02 | locus YDR159W, strain sac3, hits give low values 1.02 | locus YDR162C, strain NBP2, hits give low values 1.01 | locus YDR195W, strain ref2 1.03 | locus YDR297W, strain sur2, hits give low values 1.02 | locus YDR318W, strain mcm21, hits give low values 0.994 | locus YDR334W, strain swr1, hits give low values 1.02 | locus YDR335W, strain msn5, hits give low values 1.03 | locus YDR388W, hits give low values 0.993 | locus YDR392W, strain spt3, hits give low values 0.996 | locus YDR502C, strain sam2, hits give low values 0.993 | locus YEL003W, strain gim4, hits give low values 1.02 | locus YEL037C, strain rad23, hits give low values 1.02 | locus YEL061C, strain CIN8 (second series), hits give low values 1.03 | locus YEL061C, strain CIN8, hits give low values 1.01 | locus YER015W, strain faa2, hits give low values 1.02 | locus YER016W, strain bim1, hits give low values 1.02 | locus YER110C, hits give low values 0.989 | locus YER111C, strain swi4, hits give low values 1.03 | locus YER155C, strain BEM2 (second series), hits give low values 1 | locus YER155C, strain BEM2, hits give low values 1.02 | locus YER167W, strain BCK2, hits give low values 1.01 | locus YFR010W, strain ubp6, hits give low values 1.02 | locus YGL078C, strain dbp3, hits give low values 0.995 | locus YGL086W, strain mad1, hits give low values 1.01 | locus YGL167C, strain pmr1, hits give low values 1.03 | locus YGL173C, strain kem1, hits give low values 1.03 | locus YGL227W, strain vid30, hits give low values 1.02 | locus YGL240W, strain doc1, hits give low values 1.02 | locus YGL248W, strain PDE1, hits give low values 1 | locus YGL253W, strain hxk2, hits give low values 1.03 | locus YGR078C, strain PAC10, hits give low values 0.908 | locus YGR135W, strain pre9, hits give low values 0.996 | locus YGR229C, strain SMI1, hits give low values 1.01 | locus YGR252W, strain gcn5, hits give low values 1.05 | locus YHR027C, strain rpn1, hits give low values 1.02 | locus YHR030C, strain SLT2, hits give low values 1.02 and 1.01 | locus YHR079C, strain IRE1 (second series), hits give low values 0.996 | locus YHR079C, strain IRE1, hits give low values 0.99 | locus YHR094C, strain hxt1, hits give low values 0.998 | locus YHR129C, strain ARP1, hits give low values 1.01 | locus YHR142W, strain chs7, hits give low values 1.04 | locus YHR200W, strain rpn10, hits give low values 0.996 | locus YIL066C, strain RNR3, hits give low values 1.02 | locus YIL073C, strain SPO22, hits give low values 0.987 | locus YIL125W, strain kgd1, hits give low values 1 | locus YIR030C, strain dcg1, hits give low values 0.996 | locus YJL092W, strain hpr5, hits give low values 1.02 | locus YJL095W, strain BCK1 (second series), hits give low values 1.02 | locus YJL095W, strain BCK1, hits give low values 0.999 and 1 | locus YJL115W, strain asf1, hits give low values 1.02 | locus YJL129C, strain trk1, hits give low values 1.05 | locus YJL134W, strain LCB3, hits give low values 1 | locus YJL154C, strain vps35, hits give low values 1.01 | locus YJL164C, strain tpk1, hits give low values 1.02 | locus YJL166W, strain qcr8, hits give low values 1.02 | locus YJL168C, strain set2, hits give low values 0.991 | locus YJL187C, strain SWE1 (second series), hits give low values 1.01 | locus YJL187C, strain SWE1, hits give low values 1.02 | locus YJR043C, strain POL32, hits give low values 0.998 | locus YJR066W, strain TOR1, hits give low values 0.942
